# Shown is part of a subset that was picked to be rich in hits.
# ST2 IL33 inh = inhibitors of human ST2 (IL1RL1) binding to IL-33; AID 1259354; AlphaLISA ST2-Fc/biotin-IL-33 interaction, 1 h; 78,000 compounds, 2.3% hits; Q01638; inhibition, % for hits at 17 µM; in the data active = inhibition above about 30%
# Target sequence (Q01638 whole entry, looked up): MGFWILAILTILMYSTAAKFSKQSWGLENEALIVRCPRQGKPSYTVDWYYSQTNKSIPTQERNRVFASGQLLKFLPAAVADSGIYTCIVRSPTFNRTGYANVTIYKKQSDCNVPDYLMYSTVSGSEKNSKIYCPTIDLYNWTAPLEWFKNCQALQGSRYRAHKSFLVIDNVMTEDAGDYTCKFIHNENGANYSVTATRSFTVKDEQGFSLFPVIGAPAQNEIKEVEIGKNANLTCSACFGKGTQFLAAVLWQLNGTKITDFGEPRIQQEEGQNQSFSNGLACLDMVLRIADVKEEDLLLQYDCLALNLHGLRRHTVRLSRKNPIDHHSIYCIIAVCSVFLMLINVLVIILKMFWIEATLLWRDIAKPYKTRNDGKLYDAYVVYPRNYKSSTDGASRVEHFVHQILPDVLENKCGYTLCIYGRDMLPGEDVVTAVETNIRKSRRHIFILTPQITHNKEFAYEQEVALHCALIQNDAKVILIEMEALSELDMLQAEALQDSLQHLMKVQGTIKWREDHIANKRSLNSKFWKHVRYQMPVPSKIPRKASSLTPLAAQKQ
# The depositor's hits bear a star; i = inactive.
SMILES,ST2 IL33 inh
COc1ccc(C2=NN(C(=O)CCC(=O)O)C(c3ccc(Cl)cc3)C2)cc1 (stereo not given),i
N[C@H](CCC(=O)NCS(=O)(=O)O)C(=O)O,85%*
CC1CN(C2CCN(Cc3ccccn3)CC2)CC(C)O1 (stereo not given),i
O=C(O)c1cccc(NS(=O)(=O)c2ccccc2)c1,i
COc1cc(C2C(C#N)=C(N)OC3=C2C(=O)CC(c2ccccc2)C3)cc(OC)c1OC (stereo not given),i
Cc1ccc2c(c1)c1nc3ccccc3nc1n2CCN1CCOCC1,i
COc1ccc(/C=C/c2nc3ccccc3c(=O)n2Cc2ccccc2)cc1,i
CC(=O)Nc1ccc(-c2cn(C(C)Cc3cnccn3)nn2)cc1 (stereo not given),i
Cn1c(=O)c(/C=C/c2cccs2)nc2ccccc21,36%*
CCOCCOc1ccccc1C(=O)N1C[C@H]2CC=C(C)C[C@H]2C1,i
COc1ccc(CN2CCN(Cc3cc(OC)c(OC)cc3[N+](=O)[O-])CC2)cc1OC,i
CCN(CC)CC(=O)Nc1c(C(=O)c2ccccc2)oc2ccccc12,43%*
NC(=O)c1ccc(N2CCN(Cc3cccc(-n4cccn4)c3)CC2)nc1,i
COc1ccc(NC(=O)CC2CCCCC2)c([N+](=O)[O-])c1,40%*
Cc1ccc(-c2csc(NC(=O)CCCC(=O)O)n2)c(C)c1,i
O=C(CN1C(=O)/C(=C/c2ccccc2F)Sc2ccccc21)N1CCCC1,33%*
O=C(c1ccc2nc3ccc(Cl)cc3c(=O)n2c1)N1CCc2ccccc2C1,i
CC(NC(=O)CCC(=O)NC1CCCC1)c1ccccc1-n1cccn1 (stereo not given),i
O=C(NCCCc1ccccc1)C1CCC(CNS(=O)(=O)c2cccc3nsnc23)CC1 (stereo not given),i
Cc1ccc(C(=O)N(c2ccc(C(C)C)cc2)C2C=CS(=O)(=O)C2)cc1C (stereo not given),i
CN(CC(=O)Nc1ccc(C(=O)O)cc1)S(=O)(=O)c1ccccc1,i
Cc1ccc2nc(-c3ccc(N)cc3O)oc2c1,34%*
CCCCNC(=O)C1(O)c2cc(Br)ccc2NC(=O)N1c1ccccc1 (stereo not given),i
CCc1ccc(S(=O)(=O)N=C2C=CC(=O)c3ccccc32)cc1,49%*
COc1ccc(C(=O)Nc2cc(OC)cc(OC)c2)cc1,i
SMILES,ST2 IL33 inh
COc1cc2c(cc1OC)C(C(=O)NCCN1CCOCC1)C1c3ccccc3CCN1C2=O (stereo not given),i
Cc1nn(C)c(Cl)c1-c1c(-c2ccccc2)ncn1C1CC=CC1,i
CN1C[C@@H](NC(=O)NCc2ccccc2)C[C@H]1c1nc(-c2ccccc2)no1,i
CC1=NN(c2ccc(Cl)c(C(=O)O)c2)C(=O)/C1=C\c1ccc(Cl)cc1,48%*
O=C(CNS(=O)(=O)c1ccc(Br)s1)N1CCN(Cc2ccccc2)CC1,i
CCCCOc1ccc(/C=c2\sc3nc(=O)c(C)nn3c2=O)cc1,i
CCOC(=O)c1cnc2ccccc2c1Nc1cccc(C)c1,i
O=C1N=c2ccc(Cl)cc2=C1c1sc(Nc2ccc(Cl)cc2)nc1O,44%*
COc1ccccc1C(=O)N1C[C@@H]2C[C@H](C1)c1ccc(-c3cccc(C(F)(F)F)c3)c(=O)n1C2,i
CCN(CC)C(=O)[C@@H](C)[C@@H]1CC[C@@]2(C)CC[C@H](NC(=O)c3cnccn3)[C@@H](C)[C@@H]2[C@H]1O,i
COc1ccccc1C1CC(=O)N2CN(c3ccccc3F)CSC2=C1C#N (stereo not given),i
COc1ccc(C(=O)NC[C@H]2O[C@@H](CO)[C@@H](O)[C@H]2N2CCN(c3ccccc3)CC2)cc1,i
Cc1c[nH]c(C(=O)N2CCC(=O)N(Cc3ccc(F)cc3)C(C(C)C)C2)c1 (stereo not given),i
C=C1C(=O)O[C@@H]2/C=C(\C)CC/C=C(\C(=O)O[C@@H]3O[C@H](CO)[C@@H](O)[C@H](O)[C@H]3O)CC[C@@H]12,i
COc1ccc(C2C(C(C)=O)=C(C)Nc3ncnn32)c(OC)c1OC (stereo not given),i
Cn1c(=O)c2c(ncn2CC(=O)N2CCCCCC2)n(C)c1=O,i
O=C(c1ccc(S(=O)(=O)N2CCCC2)cc1)N1CCN=C1SCc1ccccc1Cl,i
CCOc1ccc(S(=O)(=O)N=C2C=CC(=O)c3ccccc32)cc1,49%*
CC(=O)C1=C(c2ccccc2)C(=O)c2ccccc2C1=O,48%*
CC(C)c1cc(C2CCN(C(=O)c3nc(C(C)C)cs3)CC2)[nH]n1,i
COC(=O)c1ccc2c(c1)nc(N1CC(c3cccnc3)C1)n2C,i
CC(C)Cc1ncc2c(n1)CN(C(=O)c1ccccc1-n1cccn1)C2,i
COc1cc(/C=C2\C(=O)N(c3ccccc3)N=C2C)cc(Br)c1O,i
Cc1ccc2[nH]c(CNC(C)c3cnn(-c4cccc(F)c4)c3C)c(C)c2c1 (stereo not given),32%*
CC(=O)NC1=NC(=O)/C(=C/c2ccc(-c3cccc(Cl)c3)o2)S1,i
SMILES,ST2 IL33 inh
O=C(NC1CCCCC1NC(=O)C1CC1c1ccccc1)C1CC1c1ccccc1 (stereo not given),i
CSc1ccc(-c2nc(SCC(=O)NCc3ccco3)c(-c3ccc(F)cc3)[nH]2)cc1,i
COc1ccc(-c2nc3sccn3c2Nc2ccc3c(c2)OCO3)cc1,30%*
Cc1ccccc1Cn1c(CN2CCN(c3cccc(Cl)c3)CC2)nc2c1c(=O)[nH]c(=O)n2C,i
NC(=O)CSc1nnc2c(n1)[nH]c1ccccc12,i
CCCCNc1c(CN2CCCCC2)c(=O)oc2ccccc12,i
CCN1C(=O)N(CCCc2cccnc2)C(=O)C12CCN(Cc1cnc(-c3ccccc3)s1)CC2,i
Cc1cc(C)n(-c2cc(N3CCN(C(=O)c4ccco4)CC3)ccc2[N+](=O)[O-])n1,i
Cc1cc(C)n(CC(C)n2cnc3sc4c(c3c2=O)CCNC4)n1 (stereo not given),i
COc1ccc(N(C(=O)C(C)(C)C)C2C=CS(=O)(=O)C2)cc1 (stereo not given),i
Cc1cccc(NC(c2cccc(Cl)c2)c2ccc3cccnc3c2O)n1 (stereo not given),34%*
O=[N+]([O-])c1ccc(NS(=O)(=O)c2ccc(Br)cc2)cc1,i
CSc1nsc(SC)c1C(=O)Nc1ccccc1I,i
COc1ccc(C(=O)Nc2nc3ccc(S(C)(=O)=O)cc3s2)c(OC)c1,i
O=C(CN1CCN(Cc2ccccc2Cl)S1(=O)=O)Nc1ccc(Br)cc1F,i
CC1=NN(c2ccccc2)C(=O)/C1=C/c1ccccc1OCc1ccc(C(=O)O)cc1,i
COc1ccc(OCC(=O)Nc2ccc(OC)cc2[N+](=O)[O-])cc1,i
CCC(C(=O)Nc1ccc(Nc2nc(C)cc(Nc3ccc(C)cc3)n2)cc1)c1ccccc1 (stereo not given),36%*
c1ccc(Cn2cccn2)c(CN2CCCn3cncc3C2)c1,i
Cc1cc(Nc2ccccc2)nc(Nc2ccc(NC(=O)c3ccccc3Cl)cc2)n1,i
O=C(CN1C(=O)CCSc2ccccc21)Nc1ccc(Br)cc1,i
CC1=NN(c2ccc(Cl)c(Cl)c2)C(=O)/C1=C/c1cc([N+](=O)[O-])ccc1O,i
O=C(Nc1ccccc1)N1C[C@@H]2C[C@H](C1)c1ccc(-c3ccc(OC(F)(F)F)cc3)c(=O)n1C2,33%*
COc1cc(C(=O)Nc2ccc(Nc3nc(C)cc(Nc4ccccc4)n3)cc2)cc(OC)c1OC,i
CC(=O)N(CC(=O)O)c1ccccc1C(=O)O,i
CCCN(CCC)CCCNC(=O)c1cc2cc3ccc(OC)cc3nc2o1,i
O=[N+]([O-])c1ccc(N2CCN(Cc3cccnc3)CC2)cc1,i
COc1ccccc1Cc1nc(-c2cccc([N+](=O)[O-])c2)no1,32%*
O=C(c1ccc2[nH]c(=O)c(=O)[nH]c2c1)N1CCCC2(CCNCC2)CC1,i

# Compound activity deposited in PubChem BioAssay by Paczesny and Yang Labs, IUPUI and University of Michigan.
